Assay outcomes deposited in PubChem BioAssay by several laboratories.
Only some compounds are listed: those with a hit (about 2.5% of all), similar ones and a draw of the others.
p97 ATPase inh – blocks human p97 ATPase activity; AID 1481; 0.42% of 220,000 active; inhibition, % at 8 µM; recombinant p97 ATPase, Kinase-Glo ATP luminescence, 3 h; in the data active = inhibition above about 15%;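 also: 0% = DMSO vehicle and 100% = wells lacking enzyme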
UBC9 SUMO inh – inhibitors of human SUMOylation (UBC9); HTRF SUMOylation assay, SAE1/SAE2 + UBC9, in vitro; 0.36% of 290,000 active; inhibition, % at 35 µM; in the data active = inhibition above about 50%, passing the limit was not always enough; inconclusive = no clear call, values can overlap the other calls
G6PDH CS – counter-screen for G6PDH assay hits: L. mesenteroides G6PDH inhibition; Purified L. mesenteroides G6PDH, diaphorase/resazurin coupled fluorescence, 45 min; inhibition, % at 5 µM; 0.12% of 200,000 active; AID 1020; in the data active = inhibition above about 50%
PfM18AAP inh-1 – blocks P. falciparum M18 aspartyl aminopeptidase. recombinant PfM18AAP, H-Glu-NHMec fluorogenic cleavage. inhibition, % at 7.35 µM. 1.2% of 290,000 active;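 active = inhibition above the campaign mean inhibition over all tested compounds plus 3 SD, cut at about 28% in these data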;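 also: 0% = plate median of test compound wells and 100% = 2 mM ZnCl2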
PHOSPHO1 block – inhibitors of human PHOSPHO1 phosphatase | Q8TCT1 | recombinant PHOSPHO1, absorbance phosphatase assay | 1.1% of 290,000 active | inhibition, % at 13.3 µM; in the data active = inhibition above about 60%
HDAC3 inh – inhibitors of human histone deacetylase 3. O15379. recombinant HDAC3, fluorogenic peptide/trypsin coupled, fluorescence. inhibition, % at 8.3 µM. 0.15% of 320,000 active; in the data active = inhibition above about 26%, passing the limit was not always enough; inconclusive = no clear call, values can overlap the other calls
Target sequence (O15379 whole entry, looked up): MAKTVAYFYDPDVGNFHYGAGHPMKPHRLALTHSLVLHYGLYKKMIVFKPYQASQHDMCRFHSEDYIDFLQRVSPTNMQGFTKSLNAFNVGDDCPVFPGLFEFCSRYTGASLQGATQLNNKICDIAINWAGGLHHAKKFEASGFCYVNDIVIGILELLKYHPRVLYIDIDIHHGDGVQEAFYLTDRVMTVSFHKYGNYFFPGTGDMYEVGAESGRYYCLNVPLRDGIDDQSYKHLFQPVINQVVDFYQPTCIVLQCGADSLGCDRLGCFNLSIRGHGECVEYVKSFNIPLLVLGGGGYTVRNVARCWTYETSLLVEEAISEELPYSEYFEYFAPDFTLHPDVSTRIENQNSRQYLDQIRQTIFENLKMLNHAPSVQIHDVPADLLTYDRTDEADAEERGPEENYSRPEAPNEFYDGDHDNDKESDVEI
PfM18AAP inh-2 – PfM18AAP inhibition, confirmation; recombinant PfM18AAP, H-Glu-NHMec fluorogenic cleavage; shares compounds with PfM18AAP inh-1; inhibition, % at 7.35 µM; AID 2170; 28% of 2,400 active;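 active = mean inhibition over replicate wells above the hit cutoff set for the earlier primary screen, cut at about 29% in these data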;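 also: 0% = median of test compound wells and 100% = 2 mM ZnCl2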
CTSL1 confirm – counter-screen for PFM18AAP inhibitors: confirmation of human cathepsin L inhibitors; shares compounds with PfM18AAP inh-1; purified cathepsin L1, Z-Leu-Arg-MCA fluorescence; inhibition, % at 5.96 µM; 2,400 tested, under 10 active; AID 2178;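 active = average inhibition across replicates above the hit cutoff set in the earlier primary screen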;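 also: 0% = median of test compound wells and 100% = Z-Phe-Ala-diazomethylketone 1 µM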
Numbers without * were called inactive; ? = inconclusive; nt = not tested or not shown.

SMILES | p97 ATPase inh | UBC9 SUMO inh | G6PDH CS | PfM18AAP inh-1 | PHOSPHO1 block | HDAC3 inh | PfM18AAP inh-2 | CTSL1 confirm
COc1cc(OC)cc(C(=O)n2cnnc2N)c1 | 3.5 | 0.0 | 2.5 | 53.3* | 15.2 | ? | 48.8* | -0.3
COCCCNC(=S)NNC(=O)c1cc(Cl)c(O)c(Cl)c1 | 8.9 | 11.9 | nt | 47.0* | -29.1 | -4.1 | 19.1 | 4.4
COc1cc([N+](=O)[O-])ccc1-c1ccc(/C=N\n2cnnc2)o1 | nt | 49.5 | nt | 44.5* | 44.1 | -6.6 | -9.3 | 2.4
Cc1[nH]c(=S)c(C#N)c(C)c1CCC#N | -0.3 | 3.7 | nt | 38.0* | -25.3 | 15.3 | 37.2* | 0.5
Cc1cc(=O)oc2cc(NC(=S)NNC(=O)c3c(Cl)cnn3C)ccc12 | nt | 8.7 | nt | 11.7 | -51.6 | 5.6 | nt | nt
O=C(NNc1nc2ccccc2s1)C1CC1 | 5.8 | 20.3 | -1.2 | 56.0* | 21.8 | 5.0 | 24.1 | -3.5
COc1cc(-c2nc3ccc(C)cn3c2Nc2ccc3c(c2)OCCO3)ccc1O | 6.4 | -13.1 | -4.4 | 41.0* | 4.7 | -45.6 | 40.5* | -2.2
Cc1cccc(-n2ccnc2SCC(=O)Nc2ccc3c(c2)OCCO3)c1 | -2.6 | -3.9 | -17.1 | 4.8 | 14.3 | -5.2 | nt | nt
COc1ccc(O)c(C(=O)C2c3ccccc3C(=O)N2c2ccc(C)cc2)c1 (centres undefined) | 2.1 | 15.9 | nt | 40.1* | 42.1 | 1.5 | 26.0 | 4.0
Cn1c(=O)n(Cc2ccccc2Cl)c(=O)c2c1[nH]c(=S)n2C | nt | -7.4 | nt | 36.0* | 54.5 | 8.6 | -14.0 | -4.9
N#C/C(Cn1c[n+](NC(=O)Nc2ccccc2)cn1)=N/O | 0.4 | 28.7 | 16.6 | 47.1* | 3.6 | 3.3 | 10.2 | 1.6
CC(C)=NOc1nc(NC(=O)NS(=O)(=O)c2ccccc2Cl)nc(N(C)C)n1 | nt | nt | nt | nt | nt | -8.8 | nt | nt
CCONC(=NC)c1nonc1N | 0.3 | 2.1 | 6.2 | 0.8 | 7.9 | -10.7 | nt | nt
Cc1ccc(C)c(S(=O)(=O)N2CCCOC2CNC(=O)C(=O)NCc2ccc3c(c2)OCO3)c1 (centres undefined) | nt | 5.1 | nt | -1.0 | 51.0 | 4.6 | nt | nt
CC(NC(=O)COc1ccccc1)C(=O)NCc1ccccc1Cl (centres undefined) | nt | nt | nt | nt | nt | -7.4 | nt | nt
COc1ccc(C2C(C(C)=O)=C(C)N=c3s/c(=C\c4ccco4)c(=O)n32)c(OC)c1 (centres undefined) | 2.5 | 18.7 | 5.6 | 37.0* | 93.8* | 2.8 | -7.3 | 5.8
Cc1ccc(S(=O)(=O)N2CC=C(c3ccc(F)cc3)CC2)cc1 | -3.9 | -20.0 | -5.6 | 75.8* | -1.0 | 1.3 | -52.9 | -2.9
CCN(CC)C(=O)CSc1nc2cc3c(cc2c(=O)n1Cc1ccc2c(c1)OCO2)OCO3 | 7.2 | -0.9 | -32.3 | -4.4 | -10.2 | -6.6 | nt | nt
CCc1ccccc1NC(=O)NNC(=O)c1ccc2ccccc2c1O | nt | -9.8 | nt | 38.9* | 33.5 | -5.4 | 3.1 | -0.7
CCC(CC)c1nc(C(N)=O)c2[nH]c(=O)n(-c3ccc(OC)c(OC)c3)c2n1 | nt | 7.6 | nt | 14.1 | 34.1 | 7.7 | nt | nt
CNC(=O)c1c(NC(=O)c2ccco2)sc2c1CCCC2 | nt | 20.3 | nt | 5.3 | 22.2 | -3.0 | nt | nt
Cc1cc(NC(=O)NC2(C(F)(F)F)Oc3ccc(Cl)cc3O2)no1 (centres undefined) | 2.2 | -0.4 | 26.2 | 88.5* | -10.8 | ? | 83.2* | -2.0
CCN(CC)S(=O)(=O)c1cc([N+](=O)[O-])ccc1NNC(=O)Nc1ccc(F)cc1 | 3.4 | 11.3 | 13.7 | 36.8* | 35.2 | 5.2 | 29.1* | 4.2
Cc1oc2c(c(C)cc3oc(=O)c(CC(=O)NCCC(=O)O)c(C)c32)c1C | nt | 40.1 | nt | 6.7 | 9.3 | -3.8 | nt | nt
COC(=O)c1ccc(NC(=O)Nc2ccc(OC)c(OC)c2)cc1 | 6.4 | -7.6 | 2.3 | 5.5 | 37.3 | nt | nt | nt
Cc1ccc(NC(=O)CN(C)CC(=O)Nc2sc3c(c2C(N)=O)CCC3)cc1 | nt | -0.7 | nt | 1.6 | 47.5 | 6.7 | nt | nt
O=C1CCC/C(=N/NC(=O)c2ccc(NS(=O)(=O)c3cccs3)cc2)C1 | -2.9 | 10.0 | 0.9 | 23.3 | 27.7 | -0.4 | nt | nt
